Results from PubChem BioAssay (NCATS).
Records with an inconclusive call do not appear. Calls of active or inactive are those of the source. Calls come from the whole dose curve; as a rule, active = well fitted curve in the direction sought with a large enough effect; inconclusive = small, poorly fitted or top-dose-only effect, or another doubt; inactive = no such curve, though single readings can be large; an effect the other way counts as inactive or inconclusive.

Columns and labels:
[1] = qHTS of pediatric cancer cell lines to identify multiple opportunities for drug repurposing: Primary screen for OHS-50 cells (AID 1347103); note: potency is the fitted concentration of half-maximal effect; nearly all actives have a fitted effect of over 40% in size
Outline: (§1)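 Cells (500-1,000/well) rested 5 h, then received compounds for 48 h; metabolically active cells were measured by CellTiter-Glo luminescence. Final concentrations spanned up to 46 µM (MIPE, 11-point) or 0.59 nM-46 µM (NPC, 8-point) in primary screens, 11-point in follow-ups.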

[2] = qHTS of pediatric cancer cell lines to identify multiple opportunities for drug repurposing: Primary screen for control Hh wild type fibroblast cells (AID 1347106);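 note: a drop in luminescence marks cytotoxicity and a rise apparent proliferation; nearly all actives have a fitted effect of over 55% in size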
Outline: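 Viability after 48 h compound treatment at 37C, 500-1,000 cells/well, read as ATP luminescence with CellTiter-Glo. Primary screens used 11-point (MIPE, 0.78 nM-46 µM) or 8-point (NPC, 0.59 nM-46 µM) final concentrations; follow-up screens used 11-point dilutions.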

[3] = qHTS of pediatric cancer cell lines to identify multiple opportunities for drug repurposing: Primary screen for RD cells (AID 1347104); note: potency is the fitted concentration of half-maximal effect; nearly all actives have a fitted effect of over 55% in size
Outline: (§2)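 Plated cells (500-1,000 per well, growth media) were allowed to settle for 5 hours, treated with compound dilutions for 48 hours, then lysed with CellTiter-Glo for 15 min at room temperature before luminescence reading.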

[4] = qHTS of pediatric cancer cell lines to identify multiple opportunities for drug repurposing: Primary screen for MG 63 (6-TG R) cells (AID 1347105); note: nearly all actives have a fitted effect of over 50% in size; note: potency is the fitted concentration of half-maximal effect
Outline: as §2

[5] = qHTS of pediatric cancer cell lines to identify multiple opportunities for drug repurposing: Primary screen for Rh30 cells (AID 1347107); note: nearly all actives have a fitted effect of over 75% in size; note: potency is the fitted concentration of half-maximal effect
Outline: as §1

[6] = qHTS of pediatric cancer cell lines to identify multiple opportunities for drug repurposing: Primary screen for Rh41 cells (AID 1347108); note: potency is the fitted concentration of half-maximal effect; nearly all actives have a fitted effect of over 70% in size
Outline: as §2

[7] = qHTS of pediatric cancer cell lines to identify multiple opportunities for drug repurposing: Primary screen for Rh18 cells (AID 1347102); note: nearly all actives have a fitted effect of over 65% in size; note: potency is the fitted concentration of half-maximal effect
Outline: as §1

[8] = qHTS of pediatric cancer cell lines to identify multiple opportunities for drug repurposing: Confirmatory screen for NB1643 cells (AID 1347109); note: potency is the fitted concentration of half-maximal effect; nearly all actives have a fitted effect of over 45% in size
Outline: as §1

[9] = qHTS of pediatric cancer cell lines to identify multiple opportunities for drug repurposing: Confirmatory screen for A673 cells (AID 1347110);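 note: potency is the fitted concentration of half-maximal effect; cells exposed to compound for 48 h before the viability read; nearly all actives have a fitted effect of over 65% in size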
Outline: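 A673 cells at 500-1,000 cells/well were dosed 5 h after plating, in dilution series up to 46 uM final; primary runs used 8 or 11 points and confirmatory runs used 11 points. Viability was read by CellTiter-Glo luminescence after 48 h, against DMSO and 2.3 uM bortezomib controls.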

[10] = qHTS of pediatric cancer cell lines to identify multiple opportunities for drug repurposing: Confirmatory screen for SK-N-MC cells (AID 1347111);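 note: potency is the fitted concentration of half-maximal effect; cells exposed to compound for 48 h before the readout; nearly all actives have a fitted effect of over 70% in size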
Outline: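 Seed 500-1,000 cells/well; rest 5 h at 37 degrees C. Pin-transfer compounds, 11-point titration. Incubate 48 h. Add CellTiter-Glo, 15 min RT, read luminescence.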

[11] = qHTS of pediatric cancer cell lines to identify multiple opportunities for drug repurposing: Confirmatory screen for LAN-5 cells (AID 1347113); note: potency is the fitted concentration of half-maximal effect; nearly all actives have a fitted effect of over 65% in size
Outline: as §1

[12] = qHTS of pediatric cancer cell lines to identify multiple opportunities for drug repurposing: Confirmatory screen for DAOY cells (AID 1347114); note: potency is the fitted concentration of half-maximal effect; nearly all actives have a fitted effect of over 65% in size
Outline: (§3)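 Viability measured as metabolically active cells via CellTiter-Glo luminescence following 48 hours of compound exposure, 11-point dilutions in confirmatory testing. 500-1,000 cells/well plated 5 hours before dosing; controls were DMSO and 2.3 µM bortezomib.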

[13] = qHTS of pediatric cancer cell lines to identify multiple opportunities for drug repurposing: Confirmatory screen for BT-37 cells (AID 1347117); conditions: BT-37 pediatric cancer cells, viability; activity change, negative = cytotoxic: at 45.9 µM (top of the series); note: potency is the fitted concentration of half-maximal effect; nearly all actives have a fitted effect of over 55% in size
Outline: as §1

[14] = qHTS of pediatric cancer cell lines to identify multiple opportunities for drug repurposing: Confirmatory screen for TC32 cells (AID 1347118)
Outline: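 Luminescent ATP read-out (CellTiter-Glo) of metabolically active TC32 cells after 48 h exposure. Concentration-response curves came from 11-point (MIPE, 0.78 nM–46 µM) or 8-point (NPC, 0.59 nM–46 µM) primary titrations; follow-up used 11 points.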

[15] = qHTS of pediatric cancer cell lines to identify multiple opportunities for drug repurposing: Confirmatory screen for MG 63 (6-TG R) cells (AID 1347119); note: nearly all actives have a fitted effect of over 55% in size; note: potency is the fitted concentration of half-maximal effect
Outline: as §1

[16] = qHTS of pediatric cancer cell lines to identify multiple opportunities for drug repurposing: Confirmatory screen for control Hh wild type fibroblast cells (AID 1347121); note: nearly all actives have a fitted effect of over 70% in size
Outline: as §1

[17] = qHTS of pediatric cancer cell lines to identify multiple opportunities for drug repurposing: Confirmatory screen for BT-12 cells (AID 1347112)
Outline: as §1

[18] = qHTS of pediatric cancer cell lines to identify multiple opportunities for drug repurposing: Confirmatory screen for SJ-GBM2 cells (AID 1347116); note: potency is the fitted concentration of half-maximal effect; nearly all actives have a fitted effect of over 60% in size
Outline: as §3

Measured: Potency

COc1cc2c(cc1O)CCC1C2CC[C@@]2(C)C1CC[C@@H]2O (some centres undefined)
active: [1] 7.69 µM
inactive: [2]

CCOC(=O)N1CCN([N+]([O-])=NOc2ccc([N+](=O)[O-])cc2[N+](=O)[O-])CC1
active: [1] 13.7 µM | [3] 18.7 µM | [4] 18.7 µM | [6] 4.18 µM
inactive: [5]

N#CC(=C(N)Sc1ccc(N)cc1)c1ccccc1C(F)(F)F
inactive: [7] | [4] | [5]

CC(=O)O[C@]1(C(C)=O)CC[C@H]2[C@@H]3C=C(C)C4=CC(=O)CC[C@]4(C)[C@@H]3CC[C@@]21C
inactive: [5]
active: [7] 13.2 µM

COc1cc(OC)c(C=CS(=O)(=O)Cc2ccc(OC)c(NCC(=O)O)c2)c(OC)c1
inactive: [7] | [4] | [5] | [16]
active: [8] 0.414 µM | [9] 0.369 µM | [10] 0.293 µM | [11] 1.17 µM | [12] 0.165 µM | [13] 0.657 µM | [14] 0.208 µM | [15] 0.208 µM

CC(C)n1cnc2c(NCCc3ccc(O)cc3)nc(-c3csc4ccccc34)nc21
inactive: [2]
active: [3] 11.8 µM | [4] 18.7 µM | [5] 18.7 µM | [6] 11.8 µM

COc1cccc2c1C(=O)c1c(O)c3c(c(O)c1C2=O)C[C@@](O)(C(C)=O)C[C@H]3O[C@H]1C[C@H](N)[C@H](O)[C@H](C)O1
active: [1] 0.344 µM | [3] 0.0743 µM | [4] 0.372 µM | [6] 0.0469 µM | [8] 0.165 µM | [9] 0.414 µM | [10] 0.165 µM | [17] 1.31 µM | [11] 0.185 µM | [12] 3.69 µM | [18] 1.31 µM | [13] 0.165 µM | [14] 0.117 µM | [15] 0.233 µM
inactive: [5]

CCn1c(=O)c2c(nc(C=Cc3ccc(OC)c(OC)c3)n2C)n(CC)c1=O
inactive: [7] | [4] | [2] | [5]

Cc1ncc(-c2ccnc(Nc3ccc(S(C)(=O)=O)cc3)n2)n1C(C)C
active: [1] 3.85 µM | [3] 6.62 µM | [6] 5.9 µM | [12] 13.1 µM | [18] 2.61 µM | [13] 3.29 µM | [14] 4.65 µM
inactive: [2] | [5] | [15] | [16]
